Assay results reported in the supplement of paper PMC10849652.
Targets with a hit are over-represented here; the source holds about 7,900 in all. About 0.6% of all pairs of compound and target were hits. Unmarked numbers belong to inactive results.

Legend:
Experiment in all cases: log2 fold change, soluble protein after heating vs DMSO (PISA); higher = thermal stabilisation; K562 cells, 10 uM, 30 min; active = over 0.2 and 3.5 SD of the protein, either way, in both replicates (recomputed)
[1] = compound: CC1=C(C=C(C=C1)NC(=O)C2=CC(=CC=C2)C(C)(C)C#N)NC3=CC4=C(C=C3)N=CN(C4=O)C
In short: (§1)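 K562 cells at 2×10^6 cells/mL were treated for 30 min with 10 μM compound, and aliquots were heated for 3 min over 48°C-58°C before pooling. Extraction used PBS with 0.5% NP-40 at 4°C, and soluble protein was the supernatant after 21,000xg for 90 min, measured by TMTpro 16plex LC-MS/MS with channel sums equalised. Thermal stability values, relative to control samples and from duplicates, are log2 fold changes.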

[2] = compound: CC1=C(C=C(C=C1)NC(=O)C2=CC(=CC=C2)N(C)C)NC(=O)C3=CC=C(C=C3)O
In short: as §1

[3] = compound: CC1=CC=C(C=C1)SC2=C3C=C(SC3=CN=C2)C(=O)N
In short: as §1

[4] = compound: CC1=NC(=CC=C1)C2=C(N=C(N2)C(C)(C)C)C3=CC4=NC=CN=C4C=C3
In short: as §1

[5] = compound: CCCCN(Cc1ccc(C(=O)NO)cc1)C(=O)Nc1ccccc1 [Nexturastat A]
In short: as §1

[6] = compound: CCCS(=O)(=O)Nc1ccc(F)c(C(=O)c2c[nH]c3ncc(-c4ccc(Cl)cc4)cc23)c1F [vemurafenib]
In short: as §1

[7] = compound: CCCS(=O)(=O)Nc1ccc(F)c(C(=O)c2c[nH]c3ncc(Cl)cc23)c1F
In short: as §1

[8] = compound: CCCc1cc(C)[nH]c(=O)c1CNC(=O)c1cc(-c2ccnc(N3CCN(C)CC3)c2)cc2c1cnn2C(C)C
In short: as §1

[9] = compound: CCN(CC)Cc1ccc2cc(COC(=O)Nc3ccc(C(=O)NO)cc3)ccc2c1 [givinostat]
In short: as §1

[10] = compound: CCN(CCCOc1ccc2c(Nc3cc(CC(=O)Nc4cccc(F)c4)[nH]n3)ncnc2c1)CCOP(=O)(O)O [barasertib]
In short: as §1

[11] = compound: CC[C@@H]1C(=O)N(C)c2cnc(Nc3ccc(C(=O)NC4CCN(C)CC4)cc3OC)nc2N1C1CCCC1
In short: as §1

[12] = compound: CC[C@@H]1C(=O)N(C)c2cnc(Nc3ccc(C(=O)N[C@H]4CC[C@H](N5CCN(CC6CC6)CC5)CC4)cc3OC)nc2N1C(C)C [volasertib]
In short: as §1

[13] = compound: CC[C@H](C)N1C=C(C2=C(C=C(C=C21)C3=CN=C(C=C3)N4CCNCC4)C(=O)NCC5=C(C=C(NC5=O)C)C)C
In short: as §1

[14] = compound: CC[C@H](C)[C@@H](C(=O)N[C@@H]([C@@H](C)O)C(=O)N[C@@H](CC(C)C)C(=O)[C@]1(CO1)C)NC(=O)[C@H]([C@@H](C)CC)N(C)C(=O)C [epoxomicin]
In short: as §1

[15] = compound: CCn1c(C(=O)N(C2CC2)C2CC2)cc2c3c(ncn3C)c(Nc3cc(C)n(C)n3)nc21
In short: as §1

[16] = compound: CCn1cc(-c2ccnc3[nH]c(-c4cccc(CN(C)C)c4)cc23)c(-c2ccc(NC(=O)N(C)C)cc2)n1
In short: as §1

[17] = compound: CN(C)CC(=O)Nc1ccc2[nH]c(=O)c3ccccc3c2c1
In short: as §1

[18] = compound: CN(CCOC1=CC=C(C=C1)C[C@H]2C(=O)NC(=O)S2)C3=CC=CC=N3 (racemic) [rosiglitazone]
In short: as §1

[19] = compound: CN1C2=C(C3=C1C(=O)N(N=C3)CC4=CC(=CC=C4)N)SC(=C2)S(=O)C
In short: as §1

[20] = compound: CN1CCC(CNc2ccc3ncc(-c4cccc(OC(F)(F)F)c4)n3n2)CC1
In short: as §1

Sequence of UniProt P06454 (P06454 whole entry, looked up): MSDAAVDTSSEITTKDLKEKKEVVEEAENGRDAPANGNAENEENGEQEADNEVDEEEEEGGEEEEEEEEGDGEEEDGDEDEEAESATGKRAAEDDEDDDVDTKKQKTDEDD
Sequence of UniProt Q93096 (Q93096 whole entry, looked up): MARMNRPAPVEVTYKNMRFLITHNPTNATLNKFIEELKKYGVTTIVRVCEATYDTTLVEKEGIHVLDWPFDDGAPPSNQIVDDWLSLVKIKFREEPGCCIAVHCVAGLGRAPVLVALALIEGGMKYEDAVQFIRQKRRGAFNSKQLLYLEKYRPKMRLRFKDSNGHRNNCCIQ
Sequence of UniProt Q9P2B2 (Q9P2B2 whole entry, looked up): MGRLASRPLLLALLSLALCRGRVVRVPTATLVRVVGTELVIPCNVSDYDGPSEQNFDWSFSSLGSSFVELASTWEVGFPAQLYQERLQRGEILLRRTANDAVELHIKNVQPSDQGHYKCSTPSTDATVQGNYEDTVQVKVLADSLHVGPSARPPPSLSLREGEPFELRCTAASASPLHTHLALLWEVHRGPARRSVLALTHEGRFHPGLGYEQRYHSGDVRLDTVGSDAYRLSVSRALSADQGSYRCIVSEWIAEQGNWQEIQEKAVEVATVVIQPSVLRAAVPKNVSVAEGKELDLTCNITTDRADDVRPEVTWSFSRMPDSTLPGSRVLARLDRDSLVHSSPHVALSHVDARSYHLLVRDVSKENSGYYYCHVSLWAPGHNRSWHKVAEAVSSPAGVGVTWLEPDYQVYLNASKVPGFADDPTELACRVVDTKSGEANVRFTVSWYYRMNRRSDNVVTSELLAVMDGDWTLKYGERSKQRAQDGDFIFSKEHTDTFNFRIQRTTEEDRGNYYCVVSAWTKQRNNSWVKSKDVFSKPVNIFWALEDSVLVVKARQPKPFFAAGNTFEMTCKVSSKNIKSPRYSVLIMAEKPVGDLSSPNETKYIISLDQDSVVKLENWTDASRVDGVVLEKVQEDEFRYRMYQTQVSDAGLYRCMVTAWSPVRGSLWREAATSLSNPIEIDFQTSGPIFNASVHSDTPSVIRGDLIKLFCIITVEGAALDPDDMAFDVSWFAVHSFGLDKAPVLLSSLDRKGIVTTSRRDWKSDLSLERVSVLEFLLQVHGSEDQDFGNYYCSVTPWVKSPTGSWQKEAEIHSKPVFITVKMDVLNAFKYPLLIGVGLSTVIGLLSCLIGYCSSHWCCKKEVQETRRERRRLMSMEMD
Sequence of UniProt O15355 (O15355 whole entry, looked up): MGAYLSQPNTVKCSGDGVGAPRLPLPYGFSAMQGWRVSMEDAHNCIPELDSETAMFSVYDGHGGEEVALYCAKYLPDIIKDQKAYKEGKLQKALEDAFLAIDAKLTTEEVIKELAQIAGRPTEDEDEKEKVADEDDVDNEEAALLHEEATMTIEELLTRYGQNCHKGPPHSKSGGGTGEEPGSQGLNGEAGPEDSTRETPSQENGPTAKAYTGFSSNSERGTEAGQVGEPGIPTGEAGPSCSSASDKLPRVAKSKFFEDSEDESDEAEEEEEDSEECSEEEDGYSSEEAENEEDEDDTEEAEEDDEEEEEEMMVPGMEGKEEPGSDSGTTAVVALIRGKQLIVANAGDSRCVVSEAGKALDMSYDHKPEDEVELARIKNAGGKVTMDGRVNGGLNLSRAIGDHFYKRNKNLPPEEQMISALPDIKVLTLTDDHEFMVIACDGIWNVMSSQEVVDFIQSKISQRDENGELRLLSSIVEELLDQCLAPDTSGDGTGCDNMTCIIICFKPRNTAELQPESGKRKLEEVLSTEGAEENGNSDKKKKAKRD
Sequence of UniProt Q8WWY3 (Q8WWY3 whole entry, looked up): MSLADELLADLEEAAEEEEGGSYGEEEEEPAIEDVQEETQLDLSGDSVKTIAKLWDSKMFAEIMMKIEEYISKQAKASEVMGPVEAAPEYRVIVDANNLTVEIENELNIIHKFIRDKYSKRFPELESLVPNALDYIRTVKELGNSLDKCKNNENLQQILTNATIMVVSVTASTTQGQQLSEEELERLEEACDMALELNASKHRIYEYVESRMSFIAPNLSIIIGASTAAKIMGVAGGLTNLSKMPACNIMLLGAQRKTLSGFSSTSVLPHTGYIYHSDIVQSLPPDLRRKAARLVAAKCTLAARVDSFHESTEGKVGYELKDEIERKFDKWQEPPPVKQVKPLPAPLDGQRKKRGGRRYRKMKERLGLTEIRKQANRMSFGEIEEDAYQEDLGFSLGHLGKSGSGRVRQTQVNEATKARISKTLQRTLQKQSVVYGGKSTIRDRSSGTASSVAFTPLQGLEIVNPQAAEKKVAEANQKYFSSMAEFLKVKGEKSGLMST
Sequence of UniProt Q5H8A4 (Q5H8A4 whole entry, looked up): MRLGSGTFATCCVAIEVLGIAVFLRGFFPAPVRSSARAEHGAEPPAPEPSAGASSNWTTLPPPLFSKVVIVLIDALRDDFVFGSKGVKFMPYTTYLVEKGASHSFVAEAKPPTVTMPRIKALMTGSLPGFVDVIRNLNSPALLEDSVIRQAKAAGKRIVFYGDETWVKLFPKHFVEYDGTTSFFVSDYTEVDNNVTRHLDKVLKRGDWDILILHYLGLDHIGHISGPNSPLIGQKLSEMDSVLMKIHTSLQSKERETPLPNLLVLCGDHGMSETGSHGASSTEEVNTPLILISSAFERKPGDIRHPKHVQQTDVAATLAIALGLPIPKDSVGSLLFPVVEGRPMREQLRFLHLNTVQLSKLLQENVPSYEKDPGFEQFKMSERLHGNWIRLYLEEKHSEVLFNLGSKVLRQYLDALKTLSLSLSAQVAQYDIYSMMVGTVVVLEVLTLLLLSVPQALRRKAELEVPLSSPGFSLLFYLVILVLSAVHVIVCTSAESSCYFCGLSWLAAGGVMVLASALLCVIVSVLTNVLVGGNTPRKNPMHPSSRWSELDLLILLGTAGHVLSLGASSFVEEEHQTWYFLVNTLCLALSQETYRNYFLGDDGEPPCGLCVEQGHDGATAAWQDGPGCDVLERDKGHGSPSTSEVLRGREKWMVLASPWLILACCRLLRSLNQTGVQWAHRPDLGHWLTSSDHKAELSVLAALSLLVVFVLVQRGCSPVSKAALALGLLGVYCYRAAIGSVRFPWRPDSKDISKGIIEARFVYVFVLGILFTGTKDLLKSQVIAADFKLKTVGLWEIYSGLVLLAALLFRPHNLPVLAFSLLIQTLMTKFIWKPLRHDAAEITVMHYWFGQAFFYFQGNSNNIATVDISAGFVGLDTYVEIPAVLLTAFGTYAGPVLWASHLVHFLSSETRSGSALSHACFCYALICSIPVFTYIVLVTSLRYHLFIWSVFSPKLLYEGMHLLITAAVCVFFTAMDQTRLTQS
Sequence of UniProt P09884 (P09884 whole entry, looked up): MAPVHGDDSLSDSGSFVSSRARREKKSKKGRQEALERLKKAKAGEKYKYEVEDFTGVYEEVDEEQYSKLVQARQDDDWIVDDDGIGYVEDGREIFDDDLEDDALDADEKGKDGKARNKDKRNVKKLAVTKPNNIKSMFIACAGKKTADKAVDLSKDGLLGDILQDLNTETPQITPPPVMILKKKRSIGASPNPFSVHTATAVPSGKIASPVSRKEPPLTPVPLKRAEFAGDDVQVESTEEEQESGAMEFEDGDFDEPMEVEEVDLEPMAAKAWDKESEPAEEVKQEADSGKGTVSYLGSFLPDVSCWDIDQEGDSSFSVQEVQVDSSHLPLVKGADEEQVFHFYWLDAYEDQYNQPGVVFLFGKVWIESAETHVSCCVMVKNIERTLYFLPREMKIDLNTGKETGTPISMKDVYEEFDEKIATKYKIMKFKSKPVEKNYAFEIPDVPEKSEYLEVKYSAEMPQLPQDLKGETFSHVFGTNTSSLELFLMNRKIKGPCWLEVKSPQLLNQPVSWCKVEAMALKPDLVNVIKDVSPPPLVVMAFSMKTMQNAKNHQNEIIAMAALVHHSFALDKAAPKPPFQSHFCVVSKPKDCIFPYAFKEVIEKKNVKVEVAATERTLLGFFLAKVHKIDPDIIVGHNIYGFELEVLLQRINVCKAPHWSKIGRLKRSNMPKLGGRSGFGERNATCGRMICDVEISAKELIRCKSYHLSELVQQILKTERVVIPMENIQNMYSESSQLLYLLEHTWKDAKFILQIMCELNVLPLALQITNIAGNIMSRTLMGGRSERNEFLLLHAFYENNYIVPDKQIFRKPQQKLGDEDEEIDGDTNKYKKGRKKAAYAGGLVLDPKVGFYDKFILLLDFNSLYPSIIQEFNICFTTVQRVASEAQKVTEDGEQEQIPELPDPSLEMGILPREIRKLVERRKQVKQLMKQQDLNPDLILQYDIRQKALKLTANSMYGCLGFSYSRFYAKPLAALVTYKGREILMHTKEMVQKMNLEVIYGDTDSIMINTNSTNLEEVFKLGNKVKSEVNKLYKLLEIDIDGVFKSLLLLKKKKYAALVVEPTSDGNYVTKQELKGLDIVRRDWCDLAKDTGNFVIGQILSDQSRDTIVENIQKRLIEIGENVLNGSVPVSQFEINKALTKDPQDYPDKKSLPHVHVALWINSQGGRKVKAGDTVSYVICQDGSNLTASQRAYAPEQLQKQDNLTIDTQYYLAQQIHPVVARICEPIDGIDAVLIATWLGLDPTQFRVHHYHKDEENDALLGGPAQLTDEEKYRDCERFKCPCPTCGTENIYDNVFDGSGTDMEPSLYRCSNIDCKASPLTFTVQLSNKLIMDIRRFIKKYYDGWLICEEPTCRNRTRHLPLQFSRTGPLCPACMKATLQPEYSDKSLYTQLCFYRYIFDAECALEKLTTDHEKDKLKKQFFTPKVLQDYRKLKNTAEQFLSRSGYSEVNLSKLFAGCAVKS
Sequence of UniProt Q8N8N7 (Q8N8N7 whole entry, looked up): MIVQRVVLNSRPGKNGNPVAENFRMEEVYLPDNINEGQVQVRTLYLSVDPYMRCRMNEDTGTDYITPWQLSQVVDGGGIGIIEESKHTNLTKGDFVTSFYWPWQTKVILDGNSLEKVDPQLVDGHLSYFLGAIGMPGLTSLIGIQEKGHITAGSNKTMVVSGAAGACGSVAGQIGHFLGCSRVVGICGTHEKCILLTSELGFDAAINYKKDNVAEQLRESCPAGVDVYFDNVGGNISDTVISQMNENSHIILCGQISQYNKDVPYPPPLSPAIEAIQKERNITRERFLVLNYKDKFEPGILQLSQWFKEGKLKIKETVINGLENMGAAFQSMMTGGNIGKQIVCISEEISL

Row | Target | log2 fold change [1] | log2 fold change [2] | log2 fold change [3] | log2 fold change [4] | log2 fold change [5] | log2 fold change [6] | log2 fold change [7] | log2 fold change [8] | log2 fold change [9] | log2 fold change [10] | log2 fold change [11] | log2 fold change [12] | log2 fold change [13] | log2 fold change [14] | log2 fold change [15] | log2 fold change [16] | log2 fold change [17] | log2 fold change [18] | log2 fold change [19] | log2 fold change [20]
1 | PRPF31 (UniProt Q8WWY3) | 0.021 | -0.12 | 0 | 0.067 | -0.01 | -0.017 | 0.087 | 0.106 | 0.065 | 0.096 | -0.113 | -0.548 (active) | 0.172 | 0.049 | -0.058 | -0.079 | 0.181 | 0.104 | -0.041 | -0.348
2 | POLA1 (UniProt P09884) | -0.001 | -0.029 | -0.003 | 0.052 | -0.064 | 0.064 | 0.053 | 0.024 | 0.093 | 0.098 | -0.048 | -0.466 (active) | 0.059 | 0.045 | -0.014 | -0.089 | 0.032 | 0.046 | -0.012 | -0.163
3 | PSMC5 (UniProt P62195) | 0.014 | 0.011 | -0.029 | -0.05 | 0.003 | -0.048 | -0.053 | 0.032 | -0.082 | -0.034 | 0.043 | 0.178 | -0.002 | -0.308 (active) | 0.024 | 0.039 | -0.029 | -0.014 | 0.015 | 0.066
4 | PTMA (UniProt P06454) | 0.133 | -0.041 | 0.053 | 0.213 | -0.077 | 0.05 | -0.044 | -0.008 | -0.022 | -0.013 | -0.167 | 0.112 | -0.064 | 0.2 | 0.017 | -0.009 | -0.01 | -0.032 | -0.027 | -0.052
5 | PTP4A1 (UniProt Q93096) | -0.007 | -0.005 | 0.023 | 0.023 | 0.002 | 0 | 0.062 | -0.024 | -0.003 | 0.035 | 0.025 | 0.019 | 0.036 | 0.065 | 0.029 | -0.055 | -0.044 | -0.011 | -0.043 | 0.022
6 | PRKAB1 (UniProt Q9Y478) | -0.055 | 0.026 | 0.022 | 0.01 | -0.002 | 0.031 | 0.017 | 0.109 | 0.08 | 0.026 | -0.079 | -0.418 (active) | 0.045 | 0.055 | -0.05 | -0.018 | 0.022 | -0.002 | -0.026 | -0.155
7 | PDCD4 (UniProt Q53EL6) | 0.029 | -0.043 | 0.012 | 0.016 | -0.11 | 0.083 | 0.107 | -0.06 | 0.103 | 0.002 | -0.26 | -0.585 (active) | -0.013 | 0.055 | -0.045 | -0.053 | 0.065 | 0.056 | -0.107 | 0.011
8 | PIGG (UniProt Q5H8A4) | 0.016 | -0.003 | 0.004 | -0.007 | 0.018 | 0.359 | -0.019 | -0.045 | 0.001 | 0.001 | -0.062 | 0.022 | 0.037 | -0.017 | -0.049 | -0.022 | 0.009 | 0.015 | -0.04 | 0.093
9 | PISD (UniProt Q9UG56) | -0.015 | 0.002 | 0.013 | 0.085 | 0.022 | -0.068 | 0.049 | 0.009 | 0.024 | 0.026 | -0.136 | -0.117 | -0.017 | -0.002 | -0.029 | -0.076 | -0.113 | 0.027 | -0.036 | -0.192
10 | PTGFRN (UniProt Q9P2B2) | -0.044 | -0.025 | 0.006 | -0.012 | -0.021 | 0.013 | -0.045 | -0.03 | 0.007 | -0.043 | 0.032 | 0.008 | 0 | 0.014 | 0.022 | -0.049 | -0.01 | 0.025 | -0.104 | 0.181
11 | PPM1G (UniProt O15355) | 0.087 | -0.04 | -0.031 | 0.048 | -0.053 | 0.112 | 0.13 | 0.067 | 0.17 | 0.052 | -0.208 | -0.381 (active) | 0.066 | 0.087 | -0.001 | -0.073 | 0.098 | 0.089 | 0.017 | -0.025
12 | PTGR2 (UniProt Q8N8N7) | -0.022 | -0.058 | 0.022 | -0.056 | -0.175 | -0.022 | -0.021 | 0.234 | 0.139 | 0 | 1.1 (active) | 1.27 (active) | 0.154 | -0.006 | 0.244 | -0.117 | 0.181 | -0.009 | 0.025 | -0.278
